From PubChem BioAssay (NCATS)
Results filed as inconclusive are left out. Active and inactive are the calls of the source. Unless noted, the call rests on the fitted dose curve; in most records, active means well fitted curve in the direction sought with a large enough effect; inconclusive means small, poorly fitted or top-dose-only effect, or another doubt; inactive means no such curve, though single readings can be large; an effect the other way counts as inactive or inconclusive.

Key:
[1] = Cell Viability - BJ (AID 421; calls by dose curve;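 further: potency means the concentration at half of the fitted maximal effect; cells exposed to compound for 40 hours at 37 °C before readout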); conditions: BJ fibroblast viability, qHTS
How it was run: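 Normal human BJ foreskin fibroblasts, 1500/well in complete medium, treated 40 hr at 37 °C. Cellular ATP by CellTiter-Glo luminescence; normalized to DMSO and 100 uM tamoxifen, AC50 from Hill fit.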

[2] = Cell Viability - Jurkat (AID 426;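 active means dose-dependent loss of cell ATP signal giving a full or clear fitted curve, ranked by lower potency value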; further: potency means the concentration at half of the fitted maximal effect); conditions: qHTS
How it was run: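 Cytotoxicity was scored as loss of cellular ATP, measured by luciferase-based luminescence, in Jurkat clone E6-1 cells after 40 h compound treatment; tamoxifen and doxorubicin served as positive controls.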

[3] = Cell Viability - Hek293 (AID 427;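 active means compounds whose dose-response curve shows a full or clear partial loss of cell viability, called from curve shape rather than a numeric limit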;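 further: potency means the concentration at half of the fitted maximal effect; cells exposed to compound for 40 hours at 37 °C before reading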); conditions: qHTS
How it was run: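 HEK293 cells in complete medium were exposed to compound for 40 hr at 37 °C, then cellular ATP was read by CellTiter-Glo luminescence. Data were normalized to DMSO (basal) and 100 uM tamoxifen (100% inhibition), and AC50 came from Hill fits.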

[4] = Cell Viability - HepG2 (AID 433; calls by dose curve;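 further: potency means the concentration at half of the fitted maximal effect; potency for ATP loss meaning cytotoxicity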); conditions: qHTS
How it was run: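 Cytotoxicity is scored as loss of intracellular ATP in HepG2 cells exposed to compounds for 40 h. Concentration-response curves, normalized to DMSO and 100 uM tamoxifen, give AC50 values.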

[5] = Cell Viability - MRC5 (AID 434; calls by dose curve;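 further: potency means the concentration at half of the fitted maximal effect; potency reflects cytotoxicity seen as loss of intracellular ATP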); conditions: MRC5 lung fibroblast viability, qHTS
How it was run: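 AC50 values come from Hill-equation fits of intracellular ATP loss, measured by CellTiter-Glo luminescence. Normal lung fibroblasts (MRC5) had 40 hr compound treatment at 37 C, normalized between DMSO and 100 uM tamoxifen.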

[6] = Cell Viability - SK-N-SH (AID 435; calls by dose curve;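 further: potency means the concentration at half of the fitted maximal effect; compound exposure lasted 40 h at 37 °C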); conditions: SK-N-SH neuroblastoma cell viability qHTS
How it was run: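 Cells seeded at 1500 per well and incubated 5 hr at 37 °C. Compound added, then 40 hr at 37 °C. CellTiter-Glo added, 20 min at room temperature, luminescence read.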

[7] = Cell Viability - N2a (AID 540); conditions: N2a mouse neuroblastoma cell viability; activity change, negative = cytotoxicity: at 92.2 µM (top of the series);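 further: plate controls were DMSO alone for no effect and tamoxifen control for full effect; nearly all actives have a fitted effect of over 45% in size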
How it was run: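 In this qHTS cytotoxicity screen, ATP-dependent luciferase luminescence reports viable N2a cells after a 40 hr compound exposure in complete culture medium. Potencies are AC50 values from standard Hill equation fits.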

[8] = Cell Viability - NIH 3T3 (AID 541); conditions: NIH 3T3 cell viability, qHTS; activity change, negative = cytotoxicity: at 92.2 µM (top of the series);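 further: plate controls were DMSO alone for no effect and tamoxifen positive control for full effect; nearly all actives have a fitted effect of over 25% in size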
How it was run: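 In this cytotoxicity screen, acute toxicity is scored as an ATP drop measured by CellTiter-Glo in NIH 3T3 fibroblasts following a 40 hr, 37 °C incubation with compound.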

[9] = Cell Viability - HUV-EC-C (AID 542); conditions: HUV-EC-C endothelial cell viability, qHTS; series mostly up to 92.2 µM; further: on the % scale 0 is the no-effect control and ±100 the full control effect; nearly all actives have a fitted effect of over 35% in size
How it was run: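 Concentration-dependent ATP loss in HUV-EC-C cells is the measure. Exposure lasts 40 hr at 37 °C; luminescence follows CellTiter-Glo addition, and Hill fits give AC50.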

[10] = Cell Viability - H-4-II-E (AID 543); conditions: H-4-II-E rat hepatoma viability; series mostly up to 92.2 µM; further: on the % scale 0 is the no-effect control and ±100 the full control effect; nearly all actives have a fitted effect of over 35% in size
How it was run: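 AC50 from Hill-modelled qHTS concentration-response curves. H-4-II-E rat hepatoma cells in complete medium, 40 hr exposure at 37 °C, viability by CellTiter-Glo ATP luminescence.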

[11] = Cell Viability - SH-SY5Y (AID 544); conditions: SH-SY5Y neuroblastoma cell viability; viability change, negative = cytotoxic: at 92.2 µM (top of the series); further: nearly all actives have a fitted effect of over 55% in size
How it was run: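 Quantitative HTS in SH-SY5Y neuroblastoma cells, 40 hr treatment at 37 °C, ATP content by luciferase luminescence; AC50 from Hill fits.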

[12] = Cell Viability - Renal Proximal Tubule (AID 545); conditions: renal proximal tubule cells viability, primary cells of rat origin; activity change, negative = cytotoxicity: at 91.7 µM (top of the series); further: nearly all actives have a fitted effect of over 40% in size
How it was run: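 Cytotoxicity is scored as a concentration-dependent drop in cellular ATP in primary rat renal proximal tubule cells exposed for 40 hr. AC50 derives from Hill modelling.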

[13] = Cell Viability - Mesenchymal (AID 546); conditions: mesenchymal cells viability, qHTS; activity change, negative = cytotoxicity: at 91.7 µM (top of the series);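 further: cells exposed to compound for 40 hours before reading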
How it was run: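 CellTiter-Glo luminescence (intracellular ATP, 20 min room temperature) after 40 hr compound exposure at 37 °C of 1000 glomerulus-derived human kidney mesenchymal cells/well; AC50 values obtained by fitting qHTS concentration-response data to the Hill equation.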

[14] = Cellular Toxicity (caspase-3) HepG2 (AID 654); conditions: HepG2 caspase-3 activation, luminescence; series mostly up to 92.2 µM;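 further: cells exposed to compound for 16 hours before reading; 0% = DMSO alone and 100% = caspase signal from 100 µM tamoxifen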
How it was run: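 Concentration-response AC50 values reflect caspase-3/7 induction in HepG2 cells after 16 hours of compound exposure, quantified by luminescence from liberated aminoluciferin and referenced to 100 uM tamoxifen as full stimulation.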

[15] = Cellular Toxicity (caspase-3) Jurkat (AID 655); conditions: Jurkat caspase-3 activation, luminescence; caspase-3 activation: at 92.2 µM (top of the series), DMSO = 0%, tamoxifen = 100%;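 further: cells exposed to compound for 16 h at 37 °C before reading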
How it was run: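 Caspase 3/7 activation is scored as increased luminescence in Jurkat cells cultured with compound for 16 hours in complete medium. AC50 values come from Hill fits of qHTS concentration-response data normalized to DMSO and 100 uM tamoxifen controls.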

[16] = Cellular Toxicity (caspase-3) HUV-EC-C (AID 656); conditions: HUV-EC-C cells, caspase-3 activation (apoptosis); series mostly up to 92.2 µM
How it was run: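 Read-out: luminescence proportional to caspase 3/7 activity, measured 20 min after adding Caspase-Glo 3/7 reagent. Cells (HUV-EC-C) had received compound for 16 hr at 37°C. Increases relative to DMSO and 100 uM tamoxifen gave concentration-response AC50 values.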

[17] = Cellular Toxicity (caspase-3) SHSY5Y (AID 657); conditions: SH-SY5Y caspase-3 activation; series mostly up to 91.7 µM
How it was run: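 Cells plated and incubated 5 h at 37 °C, dosed over a concentration range, incubated 16 h, then given Caspase-Glo 3/7 reagent for 1 h at room temperature before luminescence reading. Staurosporine (10 uM) defined full stimulation.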

[18] = Cellular Toxicity (caspase-3) BJ (AID 658); conditions: BJ fibroblasts, luminescence; Potency: caspase-3 activation; series mostly up to 91.7 µM
How it was run: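 Caspase-Glo 3/7 luminescence, read 1 hr after reagent at room temperature, in normal BJ fibroblasts exposed 16 hours at 37 °C. AC50 values from Hill-equation concentration-response, scaled between DMSO basal and 10 uM staurosporine as 100%.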

[19] = Cellular Toxicity (caspase-3) MRC-5 (AID 659); conditions: MRC-5 cells, luminescence, normalized: DMSO 0%, 10 µM staurosporine 100%; series mostly up to 91.7 µM
How it was run: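 Luminescent Caspase-Glo 3/7 read-out (1 h, room temperature) after a 16 h, 37 °C compound exposure of MRC-5 lung fibroblasts at 1500 cells/well. Concentration-response AC50 from Hill equation; 0% DMSO, 100% 10 uM staurosporine.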

[20] = Cellular Toxicity (caspase-3) Mesangial (AID 660); conditions: mesangial cells, normalized: DMSO 0%, 100 µM tamoxifen 100%; at 91.7 µM (top of the series);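 further: cells exposed to compound for 16 h before the caspase read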
How it was run: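 AC50 values come from Hill-equation fits of caspase 3/7 activation, measured as Caspase-Glo luminescence in human glomerular mesangial cells exposed to compound for 16 h at 37 °C; 100% set by 100 uM tamoxifen.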

[21] = Cellular Toxicity (caspase-3) H-4-II-E (AID 663); conditions: H-4-II-E rat hepatoma; Potency: caspase-3 activation; caspase-3 activation: at 92.2 µM (top of the series), scaled: DMSO 0%, 100 µM tamoxifen 100%;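 further: cells exposed to compound for 16 hr before readout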
How it was run: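 Caspase 3/7 activation measured by luminescent aminoluciferin substrate cleavage after 16 hr compound treatment of H-4-II-E cells in complete medium. Increase normalized between DMSO (basal) and 100 uM tamoxifen (100%); Hill-equation AC50 from concentration-response.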

O=C=Nc1ccc(Cc2ccc(N=C=O)cc2)cc1
inactive: Potency [1] > 92 µM | Potency [2] > 92 µM | Potency [3] > 92 µM | Potency [4] > 92 µM | Potency [5] > 92 µM | Potency [6] > 92 µM | Potency [7] | Potency [8] | Potency [9] | Potency [10] | Potency [11] | Potency [12] | Potency [13] | Potency [14] | Potency [15] | Potency [16] | Potency [17] | Potency [18] | outcome [19] | caspase-3 activation [20] -0.349% | caspase-3 activation [21] 1.23%
